Over roughly 18,000 sequences, “log2 normalized intensity” has its median near 0.39; the highest 2% begin near 6.6. Many of the other results were omitted from the sample, so the highest values are more common in it than they were.

In this assay the target is T1, HNF4alpha2 (COS-7 nuclear extract) (Homo sapiens, UniProt P41235 1-474).
T1 sequence: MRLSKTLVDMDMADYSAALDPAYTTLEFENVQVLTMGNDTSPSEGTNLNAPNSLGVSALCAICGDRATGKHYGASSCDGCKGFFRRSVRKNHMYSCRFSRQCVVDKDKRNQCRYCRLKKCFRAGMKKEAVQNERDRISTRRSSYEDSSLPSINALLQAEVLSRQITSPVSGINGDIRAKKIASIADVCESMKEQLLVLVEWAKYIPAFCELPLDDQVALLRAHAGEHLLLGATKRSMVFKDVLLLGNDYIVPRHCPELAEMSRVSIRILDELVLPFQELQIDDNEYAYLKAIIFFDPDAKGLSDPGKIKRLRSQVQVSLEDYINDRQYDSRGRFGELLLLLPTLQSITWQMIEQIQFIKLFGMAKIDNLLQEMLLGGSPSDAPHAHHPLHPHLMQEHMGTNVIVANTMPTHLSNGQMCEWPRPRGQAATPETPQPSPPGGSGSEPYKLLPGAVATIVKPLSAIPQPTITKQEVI
Nature of the assay: protein-binding microarray; COS-7 nuclear extract on double-stranded Agilent 4x180k PBM; binding buffer, salt, pH and temperature not given in the material; high values mean tight binding. Particulars: chain copies: 2; label: 3' end of strand 1 on the slide; dsDNA, one strand shown. Put shortly: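 Double-stranded oligonucleotides of ~60 nt, representing ~44,000 test sequences in quadruplicate, made up a custom Agilent SurePrint G3 4x180k array. Nuclear extracts from COS-7 cells transiently transfected by CaPO4 with a human HNF4α isoform expression vector were applied, and bound HNF4α was imaged at 2-µm resolution on an Agilent G2565CA scanner. Binding signal refers to the background-corrected, normalized gProcessedSignal output of Agilent software.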
“TATCCAATAAAACACTATCTTCTTTCAGTGGCCTAGGGAGATTAGAGTATCGGTCGA”: the binding signal is 0.883 log2 normalized intensity. For the sequence “TGTACAGGACCATGTTCTCCTAAAGTGACTGCCTAGGGAGATTAGAGTATCGGTCGA”, the binding signal was -0.786 log2 normalized intensity. Consider “AGCTGACGCCCCACCCCCTCCACCCCTGCCGCCTAGGGAGATTAGAGTATCGGTCGA”, for which the binding signal came to 6.82 log2 normalized intensity. Turning to “AAAGGTCATTTCTGCTTGCAACCAAAGGAGGCCTAGGGAGATTAGAGTATCGGTCGA”, the binding signal turned out to be 1.52 log2 normalized intensity. With “ACTTTGGACTTGGGACTTTCGAGTTAATGCGCCTAGGGAGATTAGAGTATCGGTCGA”, the binding signal came out at 4.12 log2 normalized intensity. In the case of “ACCCCACGGACTTAAATTGTGCTGTGTCAGGCCTAGGGAGATTAGAGTATCGGTCGA”, the binding signal came to 1.49 log2 normalized intensity. As to “GGACCTGAGGCTTTTGAGTCAATAATGGACGCCTAGGGAGATTAGAGTATCGGTCGA”, the binding signal amounted to 1.21 log2 normalized intensity. On to “AGCACACCTTTTTTTCATGCAAATTTCCGTGCCTAGGGAGATTAGAGTATCGGTCGA”, for which the binding signal is 0.118 log2 normalized intensity. As to “CCTTTGGTCTAAACCTACTTAGATCAAGATGCCTAGGGAGATTAGAGTATCGGTCGA”, the binding signal came to -0.394 log2 normalized intensity.

Regarding “GCATTAACATCAACATGGACTTTGAGTCATGCCTAGGGAGATTAGAGTATCGGTCGA”, the binding signal was 6.21 log2 normalized intensity. In the case of “TCTCGCTGCTTCGGCCTTTGACCTCGTGATGCCTAGGGAGATTAGAGTATCGGTCGA”, the binding signal amounted to 6.52 log2 normalized intensity. “GACTCAGAAAAATATGTGGACTTCAAAGGTGCCTAGGGAGATTAGAGTATCGGTCGA”: the binding signal turned out to be 1.29 log2 normalized intensity. As for “TCATTTTACAGATAAGGAAACCAAGGTCCAGCCTAGGGAGATTAGAGTATCGGTCGA”, the binding signal is 1.45 log2 normalized intensity. Regarding “TCCTAGACCTTTGACCTTTATACCTGTACGGCCTAGGGAGATTAGAGTATCGGTCGA”, the binding signal came to 5.75 log2 normalized intensity. In the case of “CTCTTCAGAATGGCCTGCCCATCCCCCCAAGCCTAGGGAGATTAGAGTATCGGTCGA”, the binding signal stood at 5.18 log2 normalized intensity.

Turning to “ATGTGGTATTAACATGTAAATATGACCTTTGCCTAGGGAGATTAGAGTATCGGTCGA”, the binding signal stood at 7.12 log2 normalized intensity. In the case of “CACACACACACACATTGCAGTATGCCCCCCGCCTAGGGAGATTAGAGTATCGGTCGA” it was 5.1 log2 normalized intensity. In the case of “TGACCTTTGTCCTGGCACAACTGGATGGTGGCCTAGGGAGATTAGAGTATCGGTCGA”, the binding signal worked out at 5 log2 normalized intensity. On to “GATTGACTCAGGCATTCTGACCTTTGTCTCGCCTAGGGAGATTAGAGTATCGGTCGA”, for which the binding signal was determined as 7.05 log2 normalized intensity. With “GTTTAACTGACCCAGGGAGAAAGGTCAGGGGCCTAGGGAGATTAGAGTATCGGTCGA” the figure was 2.86 log2 normalized intensity. As to “CTCATTCCTATTCGGTGCTGACCTTTGTTCGCCTAGGGAGATTAGAGTATCGGTCGA”, the binding signal amounted to 7.77 log2 normalized intensity. Turning to “CAGCAACACTCTACTACTTGACCTTTGAAAGCCTAGGGAGATTAGAGTATCGGTCGA”, the binding signal was 6.06 log2 normalized intensity. Regarding “CTTGGCTGTGTCCCTTGACCAAAGGTCACTGCCTAGGGAGATTAGAGTATCGGTCGA”, the binding signal stood at 6.77 log2 normalized intensity. Regarding “CTATGGAACATGGACTTTGAACCTCTCTTCGCCTAGGGAGATTAGAGTATCGGTCGA”, the binding signal is 8.15 log2 normalized intensity.

As to “ATGACCTTTACCCCCATTTGGTAATGGGCCGCCTAGGGAGATTAGAGTATCGGTCGA”, the binding signal turned out to be 4.83 log2 normalized intensity. In the case of “AAGACTTCCTGGCCTCTCTGCAAATTTGCCGCCTAGGGAGATTAGAGTATCGGTCGA” it was -0.993 log2 normalized intensity; in that of “GGGGTCTGGTTTCTAGGTAGATAAGGGAGTGCCTAGGGAGATTAGAGTATCGGTCGA”, 1.29 log2 normalized intensity; in that of “CTGCTTTTGGAATTTGACCTCATTTGCTCCGCCTAGGGAGATTAGAGTATCGGTCGA”, 5.7 log2 normalized intensity.

In the case of “CAGTTTGACCTTTGCATTCTTACCCAAGCCGCCTAGGGAGATTAGAGTATCGGTCGA”, the binding signal is 4.4 log2 normalized intensity. In the case of “TATTCAAACAGAGGACAGTTGTGTTTGTTGGCCTAGGGAGATTAGAGTATCGGTCGA”, the binding signal is 1.96 log2 normalized intensity. In the case of “GGAATGTTGCTGTGCTGCCCTCTTGTGGCCGCCTAGGGAGATTAGAGTATCGGTCGA”, the binding signal turned out to be 1.66 log2 normalized intensity. Take “TGAGAATCTGACCTTTGGTTAACTTCTTAAGCCTAGGGAGATTAGAGTATCGGTCGA”: the binding signal was 4.02 log2 normalized intensity. With “TTCTTTTTTTTTTTTTTTTTTTTTTGAGATGCCTAGGGAGATTAGAGTATCGGTCGA”, the binding signal was 3 log2 normalized intensity. Turning to “ACTACCTCTTTAGGCTGGACTCTGACCCATGCCTAGGGAGATTAGAGTATCGGTCGA”, the binding signal is 6.75 log2 normalized intensity.

As for “AAAGACTTGCTCATTGATGAGTGACCTTTGGCCTAGGGAGATTAGAGTATCGGTCGA”, the binding signal worked out at 6.15 log2 normalized intensity. With “GATGAGTGACCTTTGACCTCAGAGAGCCGGGCCTAGGGAGATTAGAGTATCGGTCGA” the figure was 9.56 log2 normalized intensity; with “GCAGATGTGTCTTTATAACAGACTGTAGGCGCCTAGGGAGATTAGAGTATCGGTCGA”, 0.596 log2 normalized intensity. In the case of “AATGGTGGGATAGGAGACATGAAGGACATAGCCTAGGGAGATTAGAGTATCGGTCGA”, the binding signal worked out at -0.721 log2 normalized intensity. For “TTGATCCAGGATCCTTCTTGACCAGGCAAGGCCTAGGGAGATTAGAGTATCGGTCGA”, the binding signal was found to be -0.434 log2 normalized intensity. As to “TGCTTCCAAGTTATGCAGACCTTTGCCCTTGCCTAGGGAGATTAGAGTATCGGTCGA”, the binding signal is 7.17 log2 normalized intensity. For the sequence “CCACTGGTGTAAGCTCTGGAGTCCAAAGGTGCCTAGGGAGATTAGAGTATCGGTCGA”, the binding signal came out at 3.79 log2 normalized intensity. For “GAATTCTTGACTTTGGACTTTCAAAAGTTAGCCTAGGGAGATTAGAGTATCGGTCGA”, the binding signal is 4.21 log2 normalized intensity. With “TCCCTTGCTCCACCCTTCTATCCCCTTATCGCCTAGGGAGATTAGAGTATCGGTCGA” the figure was 2.8 log2 normalized intensity. In the case of “TGATGACTTTTGACCCCAGGGGAAACTCCAGCCTAGGGAGATTAGAGTATCGGTCGA” it was 3.99 log2 normalized intensity; in that of “ACCACATTCTCACCACTAGGAAACTGACCTGCCTAGGGAGATTAGAGTATCGGTCGA”, 3.23 log2 normalized intensity; in that of “CCCTTTGACCTCTGCTTCCTGCTACAGAGCGCCTAGGGAGATTAGAGTATCGGTCGA”, 1.87 log2 normalized intensity.

For the sequence “CAGAGGCTTCCTCTTTGGTGCAAAGGTCAGGCCTAGGGAGATTAGAGTATCGGTCGA”, the binding signal worked out at 6.86 log2 normalized intensity.

Consider “CTTTGTAGCACTTTGGACCTCCACTTTGGAGCCTAGGGAGATTAGAGTATCGGTCGA”, for which the binding signal was found to be 3.1 log2 normalized intensity. With “CTTTGGACTTTTGAACTAAGGCTGGAATGAGCCTAGGGAGATTAGAGTATCGGTCGA”, the binding signal was 2.92 log2 normalized intensity. As to “AATGACCTTTGTCCAGCTGTGCCGAGCCTGGCCTAGGGAGATTAGAGTATCGGTCGA”, the binding signal was determined as 4.02 log2 normalized intensity. For the sequence “AAAGGGACTCATCTCCAAACGAGACTTTGGGCCTAGGGAGATTAGAGTATCGGTCGA”, the binding signal worked out at 1.6 log2 normalized intensity.

Turning to “GGCGGCTAGTGTACAGGTGACCTTTGGAATGCCTAGGGAGATTAGAGTATCGGTCGA”, the binding signal turned out to be 8.95 log2 normalized intensity. Consider “CTCTGTGCTCCCAGTTCCCTCATTAGTAACGCCTAGGGAGATTAGAGTATCGGTCGA”, for which the binding signal came to 1.33 log2 normalized intensity. With “CCGCGGCGGGCCCTCGACCTTTGCCCTCCAGCCTAGGGAGATTAGAGTATCGGTCGA”, the binding signal was 9.87 log2 normalized intensity. For “GAATTTGGACTTTGCACTAAAAGCCATGAGGCCTAGGGAGATTAGAGTATCGGTCGA”, the binding signal came out at 5.86 log2 normalized intensity.

These data come from article PMC10726135, “HNF4α isoforms regulate the circadian balance between carbohydrate and lipid metabolism in the liver”.
